Screening data from PubChem BioAssay.
Compounds with a hit are over-represented: about 1.1% of the library has one in this group of screens.
Mito fusion act: mitochondrial division inhibition or fusion activation; S. cerevisiae fusion-defective mutant growth rescue, CellTiterGlo 48 h; Potency, µM (highest dose often 46.1 µM), inactives show at the top dose growth rescue (activation), most hits filed as activators; actives 0.23% (n = 320,000); active = well fitted activation curve with a large enough effect; inconclusive = small, poorly fitted or top-dose-only effect; inactive = no such curve, though single readings can be large or run the other way; also: potency is read from the fitted curve at half-maximal effect; % of control where 0% means no effect; nearly all actives have a fitted effect of over 45% in size
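Growth-rescue viability read-out: after 48 h at the non-permissive 37C in glycerol/ethanol YPEG, yeast mitochondrial fusion mutants are measured by CellTiterGlo luminescence; compounds (23 nl pinned per well) restoring growth score as division inhibitors or fusion activators.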
MBNL1 CUG block: inhibitors of human MBNL1 binding to CUG repeat RNA; Potency, µM (top dose mostly 57.5 µM), without a hit: at the top dose activity change, negative = inhibition, most hits filed as inhibitors; TR-FRET MBNL1-His/biotin-(CUG)12 binding, 665/545 ratio; AID 2675; actives 0.036% (n = 280,000); Q9NR56; active = well fitted inhibition curve with a large enough effect in the signal ratio, with a control signal flat, not every such curve was filed as active; inconclusive = small, poorly fitted or top-dose-only effect, or effect the other way, or a change in a side signal; inactive = no such curve, though single readings can be large or run the other way; the % refers to the signal ratio; also: potency is read from the fitted curve at half-maximal effect; % is scaled to controls: 0 for no effect and ±100 for the full control effect
Target sequence (Q9NR56 whole entry, looked up): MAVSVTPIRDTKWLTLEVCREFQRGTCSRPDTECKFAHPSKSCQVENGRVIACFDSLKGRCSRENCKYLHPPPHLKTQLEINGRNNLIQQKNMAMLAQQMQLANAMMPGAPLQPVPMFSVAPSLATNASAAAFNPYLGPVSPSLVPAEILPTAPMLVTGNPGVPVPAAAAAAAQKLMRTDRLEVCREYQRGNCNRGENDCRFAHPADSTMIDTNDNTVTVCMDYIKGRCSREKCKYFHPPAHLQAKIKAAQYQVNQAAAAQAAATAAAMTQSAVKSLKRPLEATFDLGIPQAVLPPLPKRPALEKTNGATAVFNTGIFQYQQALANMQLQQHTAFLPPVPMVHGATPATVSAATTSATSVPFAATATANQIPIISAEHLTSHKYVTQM
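Ratiometric TR-FRET (665 over 545 nm, excitation 340 nm) tracks disruption of MBNL1-His/biotin-(CUG)12 complex after 60 min at room temperature, with compounds at 92 nM to 58 uM final.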
uPA generation: cell surface uPA generation inhibition; actives 0.31% (n = 330,000); AID 540303; cell surface uPA generation assay, qHTS; Potency, µM (series often up to 38.3 µM), inactives show at the top dose activity change, negative = inhibition, most hits filed as inhibitors; active = well fitted inhibition curve with a large enough effect; inconclusive = small, poorly fitted or top-dose-only effect; inactive = no such curve, though single readings can be large or run the other way; tested in mouse RAW 264.7 cells; also: potency is read from the fitted curve at half-maximal effect; % is scaled to controls: 0 for no effect and ±100 for the full control effect; nearly all actives have a fitted effect of over 55% in size
CtBP-E1A blk: CtBP/E1A binding inhibition; AlphaScreen GST-E1A/His-CtBP binding, 1536-well; hits give low values; activity change, % (test concentration not listed); actives 0.49% (n = 340,000); also: % is scaled to controls: 0 for no effect and ±100 for the full control effect
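AlphaScreen with 125 nM GST-E1A and 125 nM His-CtBP (5X stocks) in Tris pH 8.0, 300 mM NaCl, BSA, Tween 20, TCEP. Compounds preincubated 2 h at 37 deg C, then glutathione donor/nickel acceptor beads added for 1 h at 37 deg C in dark.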
Six1-Eya2 blk: inhibitors of human Six1/Eya2 interaction. AlphaScreen GST-Six1/His-Eya2 binding, biochemical; hits give low values. activity change, % (no concentration beside the values). actives 0.56% (n = 360,000); also: % is scaled to controls: 0 for no effect and ±100 for the full control effect
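Compounds are tested against tagged Six1 and Eya2 proteins bridged by glutathione donor and nickel acceptor beads; after a one-hour incubation at 37 °C without light, AlphaScreen emission is recorded.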
Numbers without * were called inactive; ? = inconclusive; / = not tested or not shown; ! = not confirmed by another sample; [ ] = remark or other dose. Rule as the data show it, unless noted: active = activity change below about -65%; inconclusive = mostly about -30% to -63%; inactive = weaker than that.

SMILES	Mito fusion act	MBNL1 CUG block	uPA generation	CtBP-E1A blk	Six1-Eya2 blk
C[C@H](CO)N1C[C@H](C)[C@@H](CN(C)C(=O)NC2CCCCC2)Oc2ccc(NC(=O)Cc3ccccc3)cc2C1=O	/	/	7.6%	-0.4	2.6
O=C(CN1C(=O)/C(=C\c2ccco2)SC1=S)Nc1ccc(O)cc1C(=O)O	-0.6%	?	13.7%	/	?
CN(C)/C=C/C(=O)c1ccc(-n2cccc2)cc1	-4.0%	23.1%	?	-7.4	-5.4
COc1cccc(/C=N/NC(=O)c2cc3c(OC)ccc(OC)c3[nH]2)c1O	-3.0%	2.9%	6.31µM*	/	-68.0*
O=C(NC(c1ccc(F)cc1)c1ccc2ccccc2n1)C1CCN(Cc2cccc(C(F)(F)F)c2)CC1 (stereo not given)	/	/	/	-9.3	-9.7
S=c1[nH]c2cc(-c3ccccc3)ccc2o1	15.8µM*	4.5%	-7.1%	2.1	11.0
NC(=S)N=Nc1c(O)[nH]c2ccccc12	-0.6%	?	4.6%	?	?
COc1cc([N+](=O)[O-])cc(/C=N/NC(=O)c2cccnc2)c1O	0.7%	/	2.7%	-91.5*	-90.2*
N#Cc1ccc2c(c1)C[C@]1(c3ccsc3)OC3=C(C(=O)OC4(CCCCC4)C3)C2O1	2.3%[9.22 µM]	6.3%[11.5 µM]	/	/	/
O=C(NCc1ccccn1)c1ccc(=O)oc1	1.7%	2.9%	1.9%	-79.3*	-87.4*
O=C(OCC#CCNc1nnc(-c2cccc3ccccc23)o1)c1cccs1	-0.5%	/	/	/	/
COc1ccc2cc(-c3ccccc3)ncc2c1	-4.7%	1.0%	?	1.9	4.2
CCC1=NN(C(=O)c2ccccc2O)C(O)(c2ccccc2)C1 (stereo not given)	-6.6%	-4.5%	11.2µM*	-7.1	-17.0
COCCN(Cc1cc2cc(C)cc(C)c2nc1Cl)C(=O)Nc1ccccc1	12.2%	-2.6%	?	0.9	3.3
O=C(N/N=C/c1cc(Cl)ccc1O)c1ccccc1Br	-2.6%	22.0%	4.47µM*	-90.0*	-70.3*
COc1ccccc1C=NN=C(NN=Cc1ccccc1OC)NN=Cc1ccccc1OC	/	/	-15.0%	-10.1	-11.9
CSC(=S)NN=C(C)c1cccc(C)n1	/	/	-9.9%	-92.5*	-91.2*
O=C(CNC(=O)c1ccccc1Br)N/N=C/c1cc(Br)ccc1O	2.4%	24.2%	?	-72.9*	?
C[C@@H](CO)NC(=O)c1[nH]cnc1C(=O)Nc1cccc(Cl)c1	/	/	/	-19.1	-1.9
Cc1ccc(CN2C(=O)CSCC2(C)C(=O)NCc2ccccc2)cc1 (stereo not given)	/	/	/	8.0	0.4
O=C(NC(=S)NNC(=O)c1ccccc1O)c1ccccc1	-9.0%	-1.2%	-4.6%	-93.7*	-74.9*
CC(=O)NC(c1ccc(C(C)C)cc1)c1ccc2cccnc2c1O (stereo not given)	4.8%	13.2%	-16.8%	?	?
O=C(CCl)Nc1ccc(S(=O)(=O)NC2=NCCCCC2)cc1	/	/	-0.1%	0.6	-0.5
CC(=O)Nc1ccc(S(=O)(=O)N2CCC(C(=O)NC3CCCC3)CC2)cc1	-6.9%	-0.5%	0.6%	6.2	5.4
COCCOC(=O)c1[nH]c2c(c1C)C(=O)CC(c1cccs1)C2 (stereo not given)	1.0%	2.9%	1µM*	/	-0.5
SMILES	Mito fusion act	MBNL1 CUG block	uPA generation	CtBP-E1A blk	Six1-Eya2 blk
O=C(c1cc(C2CC2)nn1-c1ccccc1)N1CCN(Cc2ccc(Cl)cc2)CC1	20µM*	/	-0.3%	-25.8	-10.8
COc1cc(N/N=C/c2ccccc2O)ncn1	-12.4%	7.5%	-6.3%	-95.8*	-88.4*
Oc1c(Cl)cc(Cl)cc1CNc1nccs1	1.5%	-2.7%	2.0%	-82.8*	-65.2*
COc1cc(C(=O)NCC(c2ccccc2)N(C)C)ccc1OCc1c(C)noc1C (stereo not given)	-6.6%	/	7.94µM*	2.0	-0.4
Cc1cc(C(=O)Nc2c(C)nn(Cc3c(Cl)cccc3Cl)c2C)no1	2.7%	-1.0%	/	6.1	5.5
CSc1ccc(C(=O)c2[nH]c(=O)[nH]c2C)cc1	13µM*!	?	-11.7%	-1.5	-7.0
Cc1noc(C)c1CSc1ccccc1C(=O)Nc1nccs1	35.5µM*	-2.5%	1.1%	-3.1	-1.9
Cc1cccc(C(=S)N2CCOCC2)n1	1.7%	/	-21.7%	1.2	-2.3
COc1ccc(C(=O)C(CN2CCCC2)c2ccccc2)cc1 (stereo not given)	-2.0%	-2.9%	-9.6%	9.3	0.0
COc1ccc(NC(=O)CCCN2C(=O)C3CC=CCC3C2=O)cc1 (stereo not given)	0.8%	-5.6%	?	18.0	-0.5
CC12CCC(O)CC1=CCC1C2CCC2(C)C1CCC21CCC(=O)O1 (stereo not given)	20µM*	-14.1%	-1.3%	-1.4	3.5
CC(=NNC(=S)N1CCCCC1)c1ccccn1	/	/	/	-15.7	-86.8*
CC(=O)N[C@@H](Cc1ccc(O)cc1)C(=O)N[C@H](C(=O)N[C@@H](C)C(=O)N[C@H](C#N)CC(=O)O)C(C)C	-2.8%	/	/	/	/
COc1cccc(-c2nnc(NC(=O)c3ccc(Cl)s3)o2)c1	3.55µM*	-20.1%	?	-2.9	-27.1
CCOC(=O)c1cn(CC)c2cc(Cl)c([N+](=O)[O-])cc2c1=O	-2.7%	?	4.0%	-0.5	-0.5
CN1/C(=C\C=N\O)C(C)(C)c2ccccc21	6.2%	-2.4%	-1.3%	3.3	7.2
Cc1ccc(C(=O)Oc2cc(C)n(C)c(=O)c2)cc1	1.9%	5.7%	1.7%	-22.6	-94.5*
Cc1ccc(S(=O)(=O)N2C[C@@H]3CCCC[C@@H]3[C@@H](C)[C@H]2c2cn(Cc3ccccc3)c3ncccc23)cc1	/	/	10µM*	2.5	-10.1
C=CCN1C(=O)C(C)(C)N(C(C)=O)c2ccccc21	-42.5%	-8.1%[11.5 µM]	-10.6%	/	1.1
CCOC(=O)c1c(C)[nH]c(C=O)c1Cc1cccc(Cl)c1	12.6µM*	-0.2%	-14.1%	1.5	4.8
Cn1c(CC(=O)Nc2ccc(Cl)c(Cl)c2)n[nH]c1=S	0.9%	1.5%	2.6%	-2.4	1.0
CCCCC(=O)NC(c1ccc(C(C)C)cc1)c1ccc2cccnc2c1O (stereo not given)	-1.9%	3.8%	?	-22.4	-23.8
O=c1[nH]c2cc3c(cc2cc1CN(Cc1ccco1)C(=S)NCC1CCCO1)OCCO3 (stereo not given)	-3.0%	3.5%	12.6µM*	/	-9.5
O=C1c2cc(CO)cc(O)c2C(=O)c2c(O[C@@H]3OC(CO)[C@@H](O)[C@@H](O)[C@@H]3O)cccc21 (stereo not given in full)	/	/	4.7%	-4.3	-2.7
CC(=NNC(=S)N1CC2CCC(CC2)C1)c1ccncn1	/	/	-9.4%	-96.0*	?
